Test results from PubChem BioAssay (NCI).
The panel holds about 79,000 compounds, 15% with a hit somewhere; the sample as a whole holds those more often. Calls of active or inactive are those of the source. Rule as the data show it: active = growth inhibition above about 70%; inactive = the rest.

Assays:
[1] = NCI Yeast Anticancer Drug Screen. Data for the rad52 strain (AID 147);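 also: 0% = growth of vehicle-treated control cultures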; details: S. cerevisiae rad52 mutant growth inhibition, active compounds read high
Method in brief: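 Screen used a yeast mutant impaired in DNA repair. After compound exposure, growth was measured. Values reflect inhibition compared with vehicle-treated cells.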

[2] = NCI Yeast Anticancer Drug Screen. Data for the wt1 strain (AID 149);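 also: 0% = growth of vehicle-treated wt1 cultures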; details: S. cerevisiae wt1 strain (SPY 50644) growth inhibition, active compounds read high
Method in brief: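 The wt1 strain was treated with compounds, and growth was compared with vehicle-treated cultures to give inhibition.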

[3] = NCI Yeast Anticancer Drug Screen. Data for the rad50EPP+ strain (AID 151);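 also: 0% = growth of vehicle-treated control cultures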; details: S. cerevisiae rad50 mutant strain, active compounds read high
Method in brief: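 Exposing the rad50EPP+ strain to each compound, growth was compared with vehicle-only cultures to give inhibition.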

[4] = NCI Yeast Anticancer Drug Screen. Data for the mgt1 strain (AID 153); details: S. cerevisiae mgt1 mutant growth inhibition, active compounds read high
Method in brief: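 Genetically defined yeast (mgt1) treated with compound; inhibition of growth expressed against vehicle-treated controls.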

[5] = NCI Yeast Anticancer Drug Screen. Data for the rad50 strain (AID 155);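 also: 0% = growth of vehicle-only cultures of the same strain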; details: S. cerevisiae rad50 strain growth inhibition, active compounds read high
Method in brief: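 Cells are treated with compound, grown, and their growth is then scored against vehicle-only cultures of the same repair-deficient yeast strain.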

[6] = NCI Yeast Anticancer Drug Screen. Data for the mec2-1 strain (AID 157); details: S. cerevisiae mec2-1 strain, active compounds read high
Method in brief: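 Readout is yeast growth inhibition, normalised to vehicle-treated controls, in the mec2-1 strain exposed to compound.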

[7] = NCI Yeast Anticancer Drug Screen. Data for the rad14 strain (AID 159);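 also: 0% = growth of vehicle-treated control cultures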; details: S. cerevisiae rad14 strain growth inhibition, active compounds read high
Method in brief: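 Readout: yeast growth inhibition, referenced to vehicle-only cultures. Strain bears a defined alteration in DNA damage repair.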

[8] = NCI Yeast Anticancer Drug Screen. Data for the CLN2oe strain (AID 163);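 also: 0% = growth of vehicle-only control cultures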; details: S. cerevisiae CLN2oe strain, active compounds read high
Method in brief: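 Values reflect how much compound exposure reduced yeast growth, referenced to vehicle-exposed cells. Assay organism is a strain with a defined genetic change affecting cell-cycle control.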

[9] = NCI Yeast Anticancer Drug Screen. Data for the cln2 rad14 strain (AID 165);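 also: 0% = growth equal to vehicle treated cultures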; details: S. cerevisiae cln2 rad14 strain, active compounds read high
Method in brief: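 Relative to vehicle controls, growth inhibition of compound-treated cln2 rad14 yeast was recorded.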

[10] = NCI Yeast Anticancer Drug Screen. Data for the bub3 strain (AID 167); details: S. cerevisiae bub3 mutant strain, active compounds read high
Method in brief: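 Part of a panel of yeast mutants defective in DNA damage repair or cell cycle regulation. Each strain is grown with compound, and inhibition is calculated relative to solvent-treated cultures.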

[11] = NCI Yeast Anticancer Drug Screen. Data for the wt2 strain (AID 169);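 also: 0% = growth of vehicle-treated yeast cultures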; details: S. cerevisiae wt2 strain growth inhibition, active compounds read high
Method in brief: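 Values express reduction in yeast growth under compound treatment, referenced to vehicle-treated cells.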

[12] = NCI Yeast Anticancer Drug Screen. Data for the mlh1 strain (AID 171);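 also: 0% = growth of vehicle-treated control cultures of the same strain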; details: S. cerevisiae mlh1 strain growth inhibition, active compounds read high
Method in brief: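 Steps: expose the defined-mutant yeast strain to compound; expose a parallel culture to vehicle; measure growth; express compound effect as inhibition relative to the vehicle culture.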

[13] = NCI Yeast Anticancer Drug Screen. Data for the sgs1 strain (AID 173);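 also: 0% = growth of vehicle-only control cultures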; details: S. cerevisiae sgs1 mutant, active compounds read high
Method in brief: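 Treat defined-mutant yeast with compound; measure growth; calculate inhibition relative to vehicle-treated cells.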

[14] = NCI Yeast Anticancer Drug Screen. Data for the mlh1 rad18 strain (AID 175); details: S. cerevisiae mlh1 rad18 strain growth inhibition, active compounds read high
Method in brief: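 Test agents were incubated with a yeast strain of defined genotype (DNA damage repair defect). Inhibition of growth was derived by comparison with vehicle-exposed cultures.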

[15] = NCI Yeast Anticancer Drug Screen. Data for the rad18 strain (AID 177); details: S. cerevisiae rad18 mutant growth inhibition, active compounds read high
Method in brief: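 A genetically defined yeast mutant impaired in DNA damage repair was treated with test compounds, then its growth was measured against cultures receiving vehicle alone.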

[16] = at 5.0 µM (retest, dose inferred, filed as 0.5)
[17] = at 50.0 µM (retest, dose inferred, filed as 5.0)

Measured: growth inhibition

CN(C)CCNc1ccc2ncn3c4ccc(O)cc4c(=O)c1c23
inactive: [1]; at 1.2 µM -10% | [1]; at 3.7 µM 3% | [1]; at 11.0 µM 4% | [1]; at 33.0 µM 3% | [1]; at 100.0 µM 30% | [2]; at 1.2 µM -21% | [2]; at 3.7 µM -6% | [2]; at 11.0 µM -21% | [2]; at 33.0 µM 0% | [2]; at 100.0 µM -27% | [3]; at 1.2 µM -33% | [3]; at 3.7 µM -12% | [3]; at 11.0 µM -21% | [3]; at 33.0 µM -1% | [3]; at 100.0 µM 5% | [4]; at 1.2 µM -5% | [4]; at 3.7 µM 7% | [4]; at 11.0 µM -19% | [4]; at 33.0 µM -10% | [4]; at 100.0 µM 2% | [5]; at 1.2 µM -14% | [5]; at 3.7 µM 4% | [5]; [16] 50% | [5]; at 11.0 µM -6% | [5]; at 33.0 µM 8% | [5]; at 50.0 µM -17.1% | [5]; at 100.0 µM 22% | [6]; at 1.2 µM -12% | [6]; at 3.7 µM -7% | [6]; [16] 0% | [6]; at 11.0 µM -4% | [6]; at 33.0 µM -9% | [6]; [17] 7% | [6]; at 50.0 µM -10.1% | [6]; at 100.0 µM -20% | [7]; at 1.2 µM -35% | [7]; at 3.7 µM -35% | [7]; at 11.0 µM -31% | [7]; at 33.0 µM -30% | [7]; at 100.0 µM -23% | [8]; at 1.2 µM -12% | [8]; at 3.7 µM 1% | [8]; at 11.0 µM 9% | [8]; at 33.0 µM 13% | [8]; at 100.0 µM 8% | [9]; [16] 9% | [9]; [17] 12% | [9]; at 50.0 µM 27.6% | [10]; at 1.2 µM -19% | [10]; at 3.7 µM -12% | [10]; [16] 11% | [10]; at 11.0 µM -14% | [10]; at 33.0 µM 3% | [10]; [17] 11% | [10]; at 50.0 µM -1% | [10]; at 100.0 µM 7% | [11]; at 1.2 µM -8% | [11]; at 3.7 µM -3% | [11]; at 11.0 µM -2% | [11]; at 33.0 µM -8% | [11]; at 100.0 µM -11% | [12]; at 1.2 µM -23% | [12]; at 3.7 µM -21% | [12]; at 11.0 µM -15% | [12]; at 33.0 µM -4% | [12]; at 100.0 µM -8% | [13]; at 1.2 µM -21% | [13]; at 3.7 µM -17% | [13]; at 11.0 µM -3% | [13]; at 33.0 µM -16% | [13]; at 100.0 µM -23% | [14]; [16] 4% | [14]; [17] 12% | [14]; at 50.0 µM -48.5% | [15]; at 1.2 µM -23% | [15]; at 3.7 µM -1% | [15]; at 11.0 µM -9% | [15]; at 33.0 µM -12% | [15]; at 100.0 µM -12%
active: [5]; [17] 86%
